From the supplement of paper PMC11219838
Unmarked numbers belong to inactive results.

Key:
[1] = system: Meloidogyne hapla J2; test: proportion of mobile M. hapla J2 relative to DMSO control (fraction of DMSO control); higher = more viable, less nematicidal, active = 0.7 or less; settings: 60 µM; 5 days; temperature: 20 °C
Method in brief: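 Two biological replicates were run and averaged, each on 96-well plates in which about 25 M. hapla J2 sat in distilled water per well. Compound was pinned in to give 60 µM final and 0.6% v/v DMSO, and the sealed plates were shaken at 200 rpm and 20 °C for 5 days before 2 µL 1 M NaOH was added. Mobility was scored microscopically and divided by the mean from the plate's DMSO-only wells, of which there were eight.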

[2] = system: Ditylenchus dipsaci; test: proportion of mobile D. dipsaci (mixed stage) relative to DMSO control (fraction of DMSO control); higher = more viable, less nematicidal, active = 0.86 or less; extreme values may be limits of the assay; settings: 60 µM; 5 days; temperature: 20 °C
Method in brief: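 The worms, D. dipsaci raised on pea plants in Gamborg B-5 agar, were recovered through a filter funnel into water. Each well of a 96-well plate then held about 20 of them in distilled water plus pinned compound at 60 µM final (0.6% v/v DMSO), and the sealed plates were shaken at 200 rpm at 20 °C for 5 days. Following addition of 2 µL 1 M NaOH, mobile worms were counted by microscopy, and mobility was expressed against DMSO controls as the average of two biological replicates.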

| Compound | proportion of mobile M. hapla J2 [1] | proportion of mobile D. dipsaci [2] |
| --- | --- | --- |
| O=C(CSc1nnc(-c2ccc(Cl)cc2Cl)o1)N1CCCCC1 | 0.934 | 1 |
| Fc1ccc(OCc2nc(-c3ccc(Cl)cc3)no2)cc1 | 1.1 | 1 |
| O=C(CSc1nnc(-c2ccccc2)o1)NC1CC2CCC1C2 (stereo not drawn) | 0.795 | 1 |
| COc1ccc(-c2nc(C3CCCCC3)no2)cc1 | 0.896 | 1 |
| CC(=O)Nc1cccc(-c2nnc(SCc3ccc(F)cc3)o2)c1 | 0.959 | 1 |
| COc1ccc(-c2nnc(SCC(=O)Nc3ccc(Cl)cc3C)o2)cc1 | 0.709 | 1 |
| CC(C)(C)c1ccc(-c2noc(COc3ccccc3)n2)cc1 | 0.776 | 1 |
| Cc1ccc(-c2nnc(SCC(=O)Nc3c(C)cc(C)cc3C)o2)cc1 | 0.979 | 1 |
| COc1ccc(-c2nnc(SCC(=O)Nc3ccc(C(C)C)cc3)o2)cc1 | 0.967 | 1 |
| Cc1ccc(OCc2nc(-c3ccccc3)no2)cc1C | 1.1 | 1 |
| COc1ccccc1-c1nnc(SCc2ccc(C#N)cc2)o1 | 0.897 | 1 |
| COc1nc(-c2ccc(Cl)cc2)ccc1-c1noc(-c2ccncc2)n1 | 0.921 | 1 |
| Cc1ccc(-c2nc(-c3ccc(C(F)(F)F)cc3)no2)cc1 | 0.952 | 1 |
| Cc1ccc(SCc2nc(-c3ccccc3)no2)cc1 | 1.14 | 1 |
